Screening data deposited in PubChem by National Center for Advancing Translational Sciences (NCATS).
A selection: hits, their analogues and other compounds. The true share with any hit is near 3%.
Epigenetic mod: qHTS Assay for Epigenetic Modulators. 0.09% of 68,000 active. Potency, µM (top dose mostly 46.1 µM). AID 597, 2007. mouse C127i GFP locus derepression, cytometry, 30 h
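Read-out is the number of GFP-positive cells, scored as fluorescent objects 20 to 120 um wide, reflecting derepression of a silenced CMV-GFP reporter in murine C127i cells after 30 h compound exposure at 37 C.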
Tau fil binding: qHTS Assay for Tau Filament Binding. Potency, µM (top dose mostly 57.1 µM). Microtubule-associated protein tau (Homo sapiens), P10636. recombinant tau filaments, thioflavin S fluorescence, 15 h; filaments grown with octadecylsulfate alongside compound. 2% of 71,000 active. AID 596, 2007;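 note: actives lower thioflavin S fluorescence by blocking filaments or displacing dye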
Target sequence (P10636 whole entry, looked up): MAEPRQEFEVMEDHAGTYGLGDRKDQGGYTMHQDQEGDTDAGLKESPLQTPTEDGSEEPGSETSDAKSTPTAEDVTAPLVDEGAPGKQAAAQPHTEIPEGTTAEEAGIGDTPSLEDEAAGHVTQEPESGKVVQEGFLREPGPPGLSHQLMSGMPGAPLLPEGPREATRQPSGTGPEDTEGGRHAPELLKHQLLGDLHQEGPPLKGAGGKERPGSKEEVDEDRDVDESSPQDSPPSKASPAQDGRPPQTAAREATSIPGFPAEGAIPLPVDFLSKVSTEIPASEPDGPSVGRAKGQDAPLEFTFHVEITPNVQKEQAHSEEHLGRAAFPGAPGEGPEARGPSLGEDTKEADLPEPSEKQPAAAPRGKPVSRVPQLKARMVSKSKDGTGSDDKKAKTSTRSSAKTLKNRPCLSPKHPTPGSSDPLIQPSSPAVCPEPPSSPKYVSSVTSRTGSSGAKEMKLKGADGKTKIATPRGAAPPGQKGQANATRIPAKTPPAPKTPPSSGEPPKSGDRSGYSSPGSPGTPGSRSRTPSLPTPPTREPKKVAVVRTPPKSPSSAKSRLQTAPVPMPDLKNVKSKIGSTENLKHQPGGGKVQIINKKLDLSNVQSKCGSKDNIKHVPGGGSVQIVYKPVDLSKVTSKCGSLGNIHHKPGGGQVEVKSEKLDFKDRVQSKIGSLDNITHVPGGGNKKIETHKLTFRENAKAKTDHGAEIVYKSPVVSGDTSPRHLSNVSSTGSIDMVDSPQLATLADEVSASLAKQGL
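ThS-based fibril read: tau 1 uM final, inducer ODS 30 uM final, 37 C for 15 h, ex 450/em 510 nm.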
ERK AVP block: qHTS Assay for Inhibitors of the ERK Signaling Pathway using a Homogeneous Screening Assay. HEK293-V1b, vasopressin-stimulated pERK AlphaScreen. Potency, µM (series often up to 57.5 µM), actives largely listed as inhibitors. 0.99% of 72,000 active; note: nearly all actives have a fitted effect of over 55% in size
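V1b-HEK293 cells; cpd 30 min 37C; 25 nM vasopressin 5 min; lyse 10 min; AlphaScreen beads 5 hr RT. Normalized to DMSO basal and 25 nM vasopressin; AC50 by Hill fit.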
UbGFP stabilizer: Ubiquitin-GFP Assay | AID 526, 2006 | Potency, µM (series often up to 45.9 µM), usual class: activators | Ubiquitin-GFP reporter cells, proteasome inhibition, GFP fluorescence; response scale: untreated = 0%, 10 µM MG-132 = 100% | 67,000 tested, under 10 active; active = well fitted activation curve with a large enough effect, not every such curve was filed as active; inconclusive = small, poorly fitted or top-dose-only effect, or another doubt; inactive = no such curve, though single readings can be large or run the other way
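Proteasome blockade was scored as a rise in GFP-expressing U2OS cells carrying a ubiquitin(G76V)-GFP construct, imaged after 4 hr compound treatment at 37 °C across a 46 uM–2.9 nM series.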
Hsp90 Hop PPI: qHTS Assay for Disrupters of an Hsp90 Co-Chaperone Interaction | AlphaScreen TPR2A-His6 binding biotin-Hsp90 C-terminal peptide | AID 595, 2007 | 0.44% of 71,000 active | Hsp90 C-terminal peptide / TPR2A (Hop) interaction, human | Potency, µM (doses to about 57 µM); active = well fitted curve in either direction with a large enough effect; inconclusive = small, poorly fitted or top-dose-only effect, or another doubt
HBB splice mod: qHTS Assay for Modulators of Hemoglobin Beta Chain Splicing | HBB splicing reporter cell assay, activation; EGFP reporter with mutant IVS2-654 intron; response scale: normalised to 500 nM splice-correcting PNA | Potency, µM (doses to about 46.1 µM), most hits filed as activators | 0.06% of 65,000 active
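HeLa cells stably expressing EGFP interrupted by mutant beta-globin intron 2 (IVS2-654), 500/well in 2% FCS. Treated with compound for 2 days at 37C. Splicing correction scored as total well GFP intensity (488 nm excitation, 500-520 nm emission); 500 nM antisense PNA served as control.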
Of the large screens only hits and unclear results are named; the others gave an inactive call; ! = not confirmed by another sample. Unless noted, calls come from the whole dose curve; as a rule, active = well fitted curve in the direction sought with a large enough effect; inconclusive = small, poorly fitted or top-dose-only effect, or another doubt; inactive = no such curve, though single readings can be large; an effect the other way counts as inactive or inconclusive.

O=C(c1cc2nc(-c3ccco3)cc(C(F)(F)F)n2n1)N1CCCc2ccccc21	none (no result: HBB splice mod)
COc1ccc(Nc2nc(-c3sc(N)nc3C)cs2)cc1	Tau fil binding 13µM, Hsp90 Hop PPI inconclusive (no result: HBB splice mod)
COC(=O)/C(=C1/Oc2cc(C)oc(=O)c2S1)C(F)(F)F	Epigenetic mod 10µM (no result: Tau fil binding, ERK AVP block, UbGFP stabilizer, Hsp90 Hop PPI, HBB splice mod)
c1ccc(Nc2cc(Nc3ccccc3)[nH]n2)cc1	Tau fil binding 20µM
CCOc1cccc(OCCCCn2ccnc2)c1	none
CCCCN1CSC(=S)N(Cc2ccccc2)C1	none
COC(=O)[C@@H](NC(=O)c1cc(-c2ccccc2)nc2ccccc12)c1ccccc1	none (no result: ERK AVP block)
Oc1c(I)cc(Cl)c2cccnc12	ERK AVP block 13µM!
CN1CCN(c2ncc3nc(-c4ccc(F)cc4)c(=O)n(Cc4cccs4)c3n2)CC1	ERK AVP block 20µM
O[C@@H](c1cc(-c2ccccc2)nc2c1ccc1ccccc12)[C@@H]1CCCCN1	Hsp90 Hop PPI inconclusive
O=C(Nc1nc(-c2ccccn2)cs1)C1COc2ccccc2O1 (stereo unspecified)	Hsp90 Hop PPI 16µM (no result: Epigenetic mod, ERK AVP block)
CCOC(=O)c1ccc(NC(=O)COc2ccc(-n3cnnn3)cc2)cc1	none
O=C(Cn1c(-c2ccccc2)noc1=O)Nc1ccc(N2CCCCCC2)cc1	Tau fil binding 13µM, Hsp90 Hop PPI inconclusive
O=S(=O)(Nc1cccnc1)c1cccc2cccnc12	none (no result: Epigenetic mod, ERK AVP block)
COc1cc(CNc2ccc3[nH]c(=O)[nH]c3c2)ccc1OCC(=O)NC(C)(C)C	Tau fil binding 13µM, ERK AVP block inconclusive (no result: HBB splice mod)
C[N+](C)(C)CCN(Cc1cccs1)c1ccccn1	none
Cn1c(=O)c2c(nc(/C=C\c3cccc(Cl)c3)n2C)n(C)c1=O	none
COc1ccc2c3c(cccc13)NN=C2C	Tau fil binding 16µM (no result: HBB splice mod)
COc1ccc(-n2c(C)cc(C(=O)Cn3c(NCCO)nc4ccccc43)c2C)cc1	ERK AVP block 10µM
COc1ccc2nc(C)cc(Nc3ccc(N4CCOCC4)cc3)c2c1	Tau fil binding 5µM, ERK AVP block inconclusive (no result: UbGFP stabilizer)
Cc1c(N=C=O)cccc1N=C=O	none (no result: Epigenetic mod, UbGFP stabilizer)
FC(F)(F)c1ccccc1-c1cncnc1NCCN1CCOCC1	none
CCN1C(=O)c2cccc3c(S(=O)(=O)Nc4ccccn4)ccc1c23	none
NS(=O)(=O)c1ccc(N=Nc2nc3[nH]cnc(=S)c3[nH]2)cc1	HBB splice mod 3.98µM
C(=N\n1cnnc1)/c1ccccn1	none (no result: Tau fil binding, ERK AVP block, UbGFP stabilizer, Hsp90 Hop PPI, HBB splice mod)
CCNc1ncc2nc(-c3cccs3)c(=O)n(-c3ccc(OC)cc3)c2n1	Epigenetic mod inconclusive, UbGFP stabilizer inconclusive, HBB splice mod inconclusive
O=C(O)c1cc(=O)[nH]c(SCc2ccccc2)n1	none
CC(C)N=c1cc2n(-c3ccc(Cl)cc3)c3ccccc3nc-2cc1Nc1ccc(Cl)cc1	Tau fil binding 0.126µM, ERK AVP block inconclusive
Cc1ccc2[nH]c(-c3cccc(N)c3)cc2c1	Tau fil binding 10µM
CNc1ccccc1C(C)(C)c1cc(-c2ccco2)n[nH]1	Tau fil binding 31.6µM, Hsp90 Hop PPI inconclusive
O=C(NC1CCN(Cc2ccccc2)CC1)C1CCCN(S(=O)(=O)c2cccc3nonc23)C1 (stereo unspecified)	Tau fil binding 16µM
CCOC(=O)c1c(C)[nH]c(C)c1C(=O)COc1ccc(NC(=O)c2ccco2)cc1	ERK AVP block 25µM
Clc1ccccc1-c1nnc2sc(-c3ccco3)nn12	none (no result: Tau fil binding, ERK AVP block, UbGFP stabilizer, Hsp90 Hop PPI, HBB splice mod)
C=CCSc1nnc2nc3c(nn12)c1cc(C)ccc1n3CC=C	Tau fil binding 6.31µM, ERK AVP block inconclusive
CCCCNc1nc(SC)nc2nc[nH]c12	none
CCc1nnc2n1N=C(c1ccc(-c3ccc(Cl)cc3Cl)o1)CS2	Tau fil binding 25µM
CCCCNC(=O)c1cc2c(=O)n3cccc(C)c3nc2n(CCN2CCOCC2)c1=N	Tau fil binding inconclusive
Nc1nc(N)c2nn(-c3ccc(C(=O)O)cc3)nc2n1	none
O=c1oc2ccccc2c2oc3cc(O)c(O)cc3c12	none (no result: Epigenetic mod, Tau fil binding, UbGFP stabilizer, Hsp90 Hop PPI, HBB splice mod)
COc1ccc(Cl)c(N2CCN(CCCNC(=O)Nc3ccc(C)cc3)CC2)c1	Tau fil binding 16µM
S=C(c1ccc(N2CCCC2)cc1)N1CCCCC1	Tau fil binding 32µM
Cc1ccc(S(=O)(=O)Oc2ccc(N=Nc3ccc(-c4ccc(N=Nc5c(O)ccc6cc(S(=O)(=O)O)cc(S(=O)(=O)O)c56)c(C)c4)cc3C)cc2)cc1	Tau fil binding 0.01µM, ERK AVP block 25µM, Hsp90 Hop PPI 0.05µM (no result: Epigenetic mod, UbGFP stabilizer)
CC[n+]1ccc(C)c2cc(S(=O)C(F)(F)F)ccc21 (stereo unspecified)	Tau fil binding 6.3µM
C=CCn1c(=O)/c(=C/c2ccc(Cl)cc2)s/c1=C(/C#N)c1nnc2n1CCCCC2	Tau fil binding 16µM
COc1ccc(CN2C(=O)c3cccnc3C2Nc2ccc(OC)c(Cl)c2)cc1 (stereo unspecified)	ERK AVP block inconclusive
O=C(OCc1cc(=O)n2c(n1)sc1ccccc12)c1ccc2c(=O)n3c(nc2c1)CCC3	Tau fil binding 6.3µM
COc1ccc(NC(=O)c2oc3ccccc3c2NC(=O)C(C)(C)C)cc1	Tau fil binding 12.6µM
COc1ccc(OCC(=O)Nc2ccc(NC(=O)c3ccco3)cc2)cc1	none
COC(=O)c1c(C(=O)OC)c(C)n(Cc2ccco2)c1C	none
CCCC(=O)NCCc1c2n(c3ccc(OC)cc13)Cc1ccccc1-2	ERK AVP block inconclusive
CCc1cc(=O)oc2cc(C)cc(O)c12	ERK AVP block 25µM (no result: Epigenetic mod)
O=c1ccn([C@@H]2O[C@@H](COP(=O)(O)OP(=O)(O)O)[C@H](O)[C@@H]2O)c(=O)[nH]1	none
Cc1ccc(C(=O)[C@@H]2[C@@H]3[C@@H](C(=O)[C@@H]4OC[C@H]3O4)[C@@H]3C=Cc4ccccc4N23)cc1	Tau fil binding 32µM, Hsp90 Hop PPI inconclusive (no result: ERK AVP block, HBB splice mod)
Cc1cc(OCCCn2ccnc2)cc(C)c1Cl	ERK AVP block 25µM
CCN(CC)c1ccc(C(=S)N2CCN(c3ccccc3)CC2)cc1	Tau fil binding 5µM, ERK AVP block 32µM
C[N+](C)(C)[C@@H](C1=CCCC1=O)c1ccccc1	none
NCc1ccc(C(=O)O)cc1	none
